Pf growth 96h: P. falciparum growth inhibition at 96 hour, primary screen for plastid delayed-death inhibitors; P. falciparum luciferase reporter growth, 96 h; Potency, µM (doses to about 28.7 µM), hits mostly inhibitors; 320,000 compounds, 6.9% hits; AID 504834
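Parasite growth measured via integrated firefly luciferase reporter in P. falciparum. Infected erythrocytes at 2% hematocrit, 0.05% parasitemia final were treated 96 hours at 37 C under 5% CO2, and luminescence was read.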
NS1 function inh: inhibitors of influenza NS1 protein function; Potency, µM (top dose mostly 46.1 µM); 270,000 compounds, 0.4% hits; calls by dose curve; also: actives are rising curves; nearly all actives have a fitted effect of over 50% in size
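S. cerevisiae expressing influenza A NS1, grown in glucose, washed, then diluted 1:100 into pH 6.0 -URA galactose medium with 23 nl compound. Growth recovery read as OD600; NS1-free strain serves as control.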
VACV mCherry inh: inhibitors of vaccinia virus infection (mCherry reporter signal); Vaccinia virus mCherry reporter infection, fluorescence; Potency, µM (doses to about 36.5 µM), hits mostly inhibitors; 310,000 compounds, 0.63% hits; calls by dose curve; tested in A549 cells; also: nearly all actives have a fitted effect of over 35% in size
VACV Venus inh: inhibitors of vaccinia virus (Venus reporter). 330,000 compounds, 0.46% hits. Vaccinia virus Venus reporter expression, fluorescence. Potency, µM (series often up to 36.5 µM), actives largely listed as inhibitors; calls by dose curve; tested in A549 cells; also: nearly all actives have a fitted effect of over 30% in size
HCV inhibitor: HCV inhibition; Huh7.5.1 HCVcc-Cre infection, luciferase reporter, 44 h; Potency, µM (titrated, usually from 41.8 µM), most hits filed as inhibitors; 340,000 compounds, 3.4% hits
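Compounds are dispensed onto cells plated 4 h earlier at 1,000 per well, with HCVcc-Cre virus (about 0.5 moi) added next. Following 44 h of culture, luminescent signal is measured for 15 sec after 15 min with substrate at room temperature.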
Pf growth 48h: P. falciparum growth inhibition at 48 hours (one generation); P. falciparum luciferase growth in erythrocytes, 48 h; Potency, µM (titrated, usually from 28.7 µM), most hits filed as inhibitors; 310,000 compounds, 5.9% hits; AID 504832
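Growth was read as firefly luciferase luminescence after a 48 h, 37 C, 5% CO2 exposure of compounds to reporter-bearing P. falciparum cultures (0.1% parasitemia, 2% hematocrit final) in Albumax-supplemented RPMI 1640.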
Each line names hits and unclear results; the compound was inactive in the other large screens. Most compounds without a hit are left out; they make up all but 11% or so of the library. Unless noted, calls follow the shape of the dose curve; as a rule, active = well fitted inhibition curve with a large enough effect; inconclusive = small, poorly fitted or top-dose-only effect, or another doubt; inactive = no such curve, though single readings can be large or run the other way.

CC(C)CCNC(=O)c1ccc2c(c1)ncn2C1CCCCC1	Pf growth 96h inconclusive, HCV inhibitor inconclusive, Pf growth 48h inconclusive (no result: VACV mCherry inh, VACV Venus inh)
CNC(=O)CC1C(=O)N(c2ccc(Cl)cc2)C(=S)N1CCc1ccc(OC)c(OC)c1 (configuration not stated)	Pf growth 48h 12µM
COc1ccccc1N1CCN(C(c2cccs2)C(C)NS(=O)(=O)c2ccccc2)CC1 (configuration not stated)	Pf growth 96h 7.38µM, VACV Venus inh inconclusive, HCV inhibitor inconclusive, Pf growth 48h inconclusive (no result: NS1 function inh)
COc1ccc(N=C2SC(CC(=O)Nc3ccccc3)C(=O)N2Cc2ccccn2)cc1 (configuration not stated)	Pf growth 96h inconclusive, HCV inhibitor inconclusive, Pf growth 48h inconclusive (no result: NS1 function inh)
Cc1cccc(CCNC(=O)CCc2c(C)nc3c4c(C)cc(C)nc4nn3c2C)c1	none (no result: Pf growth 96h, NS1 function inh, HCV inhibitor, Pf growth 48h)
Cc1cc(NC(=O)c2cnn3cccnc23)nn1CC(=O)Nc1cccnc1	NS1 function inh inconclusive
CCOC(=O)Nc1ccc2c(c1)N(C(=O)CN(C)C)c1ccccc1S2	VACV mCherry inh inconclusive (no result: Pf growth 96h, NS1 function inh, HCV inhibitor, Pf growth 48h)
OC[C@@H]1[C@@H](c2ccccc2)C(c2ccc(F)cc2)=NN1c1ccccc1	VACV mCherry inh inconclusive (no result: Pf growth 96h, NS1 function inh, Pf growth 48h)
CCCCN1C(=O)Cc2c1nc(N)c1c(N)nc(N(CCC)CCC)c(C#N)c21	Pf growth 96h 4.1µM, HCV inhibitor 4µM, Pf growth 48h 4.7µM
Cc1ccc([C@H]2C[C@H](O)[C@@H](n3cc(COC(=O)c4ccccc4)nn3)CN2C(=O)c2cccs2)cc1	none (no result: Pf growth 96h, NS1 function inh, HCV inhibitor, Pf growth 48h)
NS(=O)(=O)c1ccc(CCNC(=O)CCCC2=NS(=O)(=O)c3ccccc3N2)cc1	Pf growth 96h 5.22µM (no result: VACV mCherry inh, VACV Venus inh)
COCCn1c(SC(C)C(=O)NCC2CCCO2)nc2scc(-c3ccc(F)cc3)c2c1=O (configuration not stated)	Pf growth 96h inconclusive, HCV inhibitor inconclusive, Pf growth 48h 13µM (no result: NS1 function inh)
COc1ccc(CNc2oc(COc3ccc(Cl)cc3)nc2C#N)cc1	HCV inhibitor inconclusive (no result: Pf growth 96h)
CCN1CCN(C(=O)c2oc(=O)c3ccccc3c2-c2ccc(C)cc2)CC1	Pf growth 96h 4.7µM, Pf growth 48h inconclusive (no result: VACV mCherry inh, VACV Venus inh)
CCc1ccccc1OCC(=O)Nc1cc(S(=O)(=O)N(CC)CC)ccc1N1CCOCC1	Pf growth 96h 1.17µM, HCV inhibitor inconclusive, Pf growth 48h 1.31µM (no result: NS1 function inh, VACV mCherry inh, VACV Venus inh)
CCOc1cc(C(=S)N2CCC(O)CC2)ccc1OS(=O)(=O)c1ccc(Br)cc1	Pf growth 96h inconclusive, VACV Venus inh inconclusive, HCV inhibitor inconclusive (no result: Pf growth 48h)
O=C(CCl)Nc1cccc(S(=O)(=O)NC2=NCCCCC2)c1	HCV inhibitor 6.3µM (no result: Pf growth 96h, NS1 function inh, VACV mCherry inh, VACV Venus inh, Pf growth 48h)
CCOC(=O)/C(C#N)=C\c1ccc(OCC(=O)Nc2ccc(C)cc2C)c(OC)c1	Pf growth 96h 2.6µM (no result: VACV mCherry inh, VACV Venus inh)
COc1ccc(N(C)C(=S)Nc2ccc3nc(C)c(C)nc3c2)cc1	Pf growth 96h 2.33µM
CN(C)c1nc(Nn2cnnc2)nc(N(C)C)n1	none
CCOc1ccc(CNC(=O)c2ccc3c(c2)sc2nc(-c4ccccc4)cn23)cc1	none (no result: Pf growth 96h, NS1 function inh, HCV inhibitor, Pf growth 48h)
CCSc1ccc([C@@H]2[C@@H]3C(=O)N(CC)C(=O)[C@@H]3[C@]3(C(=O)OC)CCCN23)cc1	Pf growth 96h inconclusive, Pf growth 48h 10µM (no result: NS1 function inh)
O=C(/C=C/c1ccccc1)NC(=S)Nc1ccc(N2CCOCC2)cc1	none
COC(=O)C1C(=O)C2=C(CC1C)NC(=O)CC2c1ccccc1 (configuration not stated)	Pf growth 48h inconclusive
C=CCn1c(SCC(=O)c2cccs2)nc2sc(CC)cc2c1=O	HCV inhibitor 3.2µM (no result: VACV mCherry inh, VACV Venus inh, Pf growth 48h)
N#CCC(=O)N/N=C/c1c(-c2ccccc2)n(-c2ccccc2)c2ccccc12	Pf growth 96h inconclusive, HCV inhibitor 14µM, Pf growth 48h 9.3µM
COc1ccc(/C=C/C(=O)NC(=S)NNC(=O)c2cccnc2)cc1	Pf growth 96h inconclusive
Cc1ccccc1NC(=O)C1C2CCC(O2)C1C(=O)O (configuration not stated)	none
COc1cc(/C=C2\SC(=N)N(c3ccc(F)cc3)C2=O)ccc1O	Pf growth 48h inconclusive (no result: NS1 function inh)
Cc1ccc(C(=O)CSc2nnc(COc3cccc4cccnc34)o2)cc1	Pf growth 96h 3.3µM, Pf growth 48h inconclusive
CC1CCc2onc(C(=O)N3CCN(c4cccc(Cl)c4)CC3)c2C1 (configuration not stated)	none (no result: Pf growth 96h, NS1 function inh, HCV inhibitor, Pf growth 48h)

High-throughput results as filed in PubChem.
